From the supplement of paper PMC6555819

System: PPARg:RXRa 90nM:30nM, anti-RXR (NR concentration 90 nM, RXRa partner concentration 30 nM)
Assay: PBM binding z-score (relative to random genomic background probes); higher = stronger binding; sequences stand for … in GC…GCGATTGACAGCGTAGAATGAAGG
Procedure, shortened: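 Binding z-scores were set against random background probes. The data came from custom Agilent 4×180K protein-binding microarrays carrying double-stranded probes with 34-nt variable regions, incubated 1 h with ligand-free nuclear receptor dimers. Partner-specific antibodies detected binding, and scanned fluorescence was regression-normalized.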

| Sequence | PBM binding z-score |
| --- | --- |
| TTACCAAGGTGAAGGTCGTTGACCCCTCTGTAGA | 3.77 |
| TAGCCTAGGTCAGACCGGGCCAGTATACGCTATA | 0.23 |
| CCTTACGGGTCAAGATTATAGCACGGGTGGTACG | 2.56 |
| CGAACTAGGTCACGAAAGGTCAAAGTCGAATGAC | 8.51 |
| ATCTCTAGGTAAAGTTAGTTCAGTGAATGCAAAT | 1.03 |
| AATACAGGGTCATCCTAGGCCAGAGTACGCACAG | 4.48 |
| TCTATTAGTTGAGTAGGGCAACCGAAACAGCGGA | 2.23 |
| TTTAGCAGGCCAGAGGGTCACTCAAGAGGTACGG | 2.42 |
| TCATATAGGTAAATCCTAGGTGAAAGTCCGATCT | 2.72 |
| CCTTACGGGTCACTCCAGGTAATAGCATCGGAGT | 2.94 |
| CCTTACGGGTCACTGACAAGTTATAGCATTTGGA | 3.45 |
| CCTACTGGACCAAAAAGGTCATTGATGCCGATAA | 2.53 |
| CGTCCAAGGTCAATGCTATGTCAGTGAAAGCATT | 2.95 |
| CCGACTGGGGCAGAAAGGCTACCATACCATCCGG | -0.612 |
| CGAACGAGGGCATGATTTGATAGCAAATGCCGAT | 0.0789 |
| CGTCCAAGGTTAGAGAGGTCAGTGAATGCCGAGT | 0.655 |
| GCGACTGGGGCAAAGCAGGTTAACATAAGGTTGG | 0.614 |
| CCTACTGGGCCATTCAGAGGTCATTTATCATATG | 1.78 |
| AGTCAAAGTTCACTAGGTAACGTAAGATTCAGCT | 6.12 |
| TGTCACAGTTCAAAGGTAACGTAAGTATCCACAC | 3.69 |

| Sequence | PBM binding z-score |
| --- | --- |
| TCTAGATGGTCACGGAGGTCACACACGACGGGTA | 4.04 |
| ATCTCTAGGTAACCAAGTTAAGTGAATGCCGAAC | 0.476 |
| ACTAGCAGGCCAAGGGGCACTCAAGATTAGTCCG | 4.64 |
| GCTGCTAGGTCAACTGATGCTCAGCTAAAGCTCG | 2.26 |
| TCTACTAGGTCAACGATGGTCAGCTAATCTGCTA | 5.88 |
| AGAACGAGGGCAATGAGGTGATAGCACGGGTGGC | 0.347 |
| ACTATTACTTGAGACGAGGGCAACCGATAGGTTG | 0.266 |
| GGAACGTGGGCATTCGAGTTGATAGCATGGCGAT | -0.858 |
| CGAACGAGGGCATGAGTTGATAGCGAATGCCGAT | 1.04 |
| AGTCCAAGTTCATCTAGGTAACGTAAGATATGCT | 0.991 |
| GCTAGTTGGTCAGTATAAGGTCACACACCGGTCG | 1.37 |
| TCGAGTAGGTAAGGGGCATTCAGAATGGCGTCGA | 1.41 |
| GCTAGCAGGACATTTGGGTCACTCAATGACGGGC | -0.0664 |
| TAACCAAGGTGAAGGTCGTTGATCCCTCTGTAGA | 4.01 |
| TAGCCTAGGTCAGATCGGGCCAATATACGCTATA | 0.383 |
| ATCTCTAGGTAAAGATAGTACAGTGAATGCAAAT | 0.761 |
| CAAACTAGGTGAAAGGTCAAAGTCGAGCCAACCA | 14.2 |
| CCTCGCAGGACAACAGGAGGTCAGAGCTGCCAGA | -0.445 |
| ACTAGCAGGCCAAGTTTTGGTCACTCAAACAAAG | -0.457 |
| ACTAGCAGGCCAAGGGTCGCTCAAGATTAGTCCG | 5.95 |
